# In the supplement of paper PMC6555819:
# What was measured:
# Experiment in all cases: PBM binding z-score (relative to random genomic background probes); higher = stronger binding; sequences stand for … in GC…GCGATTGACAGCGTAGAATGAAGG
# [1] = system: FXR:RXRa (NR concentration 270 nM, RXRa partner concentration 90 nM)
# Outline: (§1)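 Binding z-scores take random background probes as their reference. They come from custom Agilent 4×180K protein-binding microarrays incubated 1 h with ligand-free nuclear receptor dimers, with antibodies against each partner (one per run) detecting binding. Scanned fluorescence was regression-normalized.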
# [2] = system: LXRa:RXRa (NR concentration 270 nM, RXRa partner concentration 90 nM)
# Outline: as §1
# [3] = system: LXRa homodimer (NR concentration 270 nM)
# Outline: as §1
# [4] = system: LXRb:RXRa (NR concentration 270 nM, RXRa partner concentration 90 nM)
# Outline: as §1
# [5] = system: LXRb homodimer (NR concentration 270 nM)
# Outline: as §1
# [6] = system: PPARa:RXRa (NR concentration 270 nM, RXRa partner concentration 90 nM)
# Outline: as §1
# [7] = system: PPARg:RXRa (NR concentration 180 nM, RXRa partner concentration 90 nM)
# Outline: as §1
# [8] = system: PPARg:RXRa 270nM:90nM, anti-RXR (NR concentration 270 nM, RXRa partner concentration 90 nM)
# Outline: as §1
# [9] = system: PPARg:RXRa 30nM:10nM, anti-RXR (NR concentration 30 nM, RXRa partner concentration 10 nM)
# Outline: as §1
# [10] = system: PPARg:RXRa 90nM:30nM, anti-RXR (NR concentration 90 nM, RXRa partner concentration 30 nM)
# Outline: as §1
# [11] = system: PPARg:RXRa DBDmut IVT, anti-RXR (DBD mutation: RXRa K156A/R161A, NR concentration 270 nM, RXRa partner concentration 90 nM)
# Outline: as §1
# [12] = system: PPARg:RXRa IVT, anti-PPARg (NR concentration 270 nM, RXRa partner concentration 90 nM)
# Outline: as §1
# [13] = system: PPARg DBDmut:RXRa IVT, anti-PPARg (DBD mutation: PPARg1 K132A/R137A, NR concentration 270 nM, RXRa partner concentration 90 nM)
# Outline: as §1
# [14] = system: PPARg DBDmut IVT, anti-PPARg (DBD mutation: PPARg1 K132A/R137A, NR concentration 270 nM)
# Outline: as §1
# [15] = system: PPARg homodimer (NR concentration 180 nM)
# Outline: as §1
# [16] = system: PXR:RXRa (NR concentration 270 nM, RXRa partner concentration 90 nM)
# Outline: as §1
# [17] = system: PXR homodimer (NR concentration 270 nM)
# Outline: as §1
# [18] = system: RARa:RXR (NR concentration 270 nM, RXRa partner concentration 90 nM)
# Outline: as §1
# [19] = system: RARa homodimer (NR concentration 270 nM)
# Outline: as §1
# [20] = system: RARb:RXRa (NR concentration 270 nM, RXRa partner concentration 90 nM)
# Outline: as §1
Sequence,PBM binding z-score [1],PBM binding z-score [2],PBM binding z-score [3],PBM binding z-score [4],PBM binding z-score [5],PBM binding z-score [6],PBM binding z-score [7],PBM binding z-score [8],PBM binding z-score [9],PBM binding z-score [10],PBM binding z-score [11],PBM binding z-score [12],PBM binding z-score [13],PBM binding z-score [14],PBM binding z-score [15],PBM binding z-score [16],PBM binding z-score [17],PBM binding z-score [18],PBM binding z-score [19],PBM binding z-score [20]
ATCGAAAGGTCGACGAGGTGAGTTTACACCGTTT,4.66,3.45,0.17,2.95,0.407,4.71,2.73,3.1,0.726,2.05,0.636,2,1.01,0.288,1.24,3.35,0.675,3.27,0.024,3.9
CTCAAAAGGTCGGTTGAGGTGAGTATACGGATAA,2.63,1.8,-0.331,1.63,0.0339,2.98,0.821,1.29,0.383,0.881,-0.129,1.12,0.328,0.889,0.591,3.26,0.191,2.82,-0.384,3.4
TAGCCTAGGTCCTGGGCCAGTATACCACGCGAAC,-0.638,-1.08,-0.796,-0.85,-1.45,-0.439,-0.0172,-0.469,-1.04,-0.662,-1.56,-0.0166,-0.0149,-1.32,-1.29,-0.91,-0.893,-0.567,-1.37,-0.156
TCAGACAAGTGAAGGTAACTCAGGTACGCAGTCG,0.55,1.36,-0.177,0.561,-0.499,0.902,0.548,2.26,3.99,2.94,2.07,0.111,0.0158,-0.174,-0.105,0.509,-0.105,0.807,-0.0772,0.197
GCATATAGCTAATACAAGGTGAAAGTCCGATTGT,-0.158,-0.177,0.202,-0.0693,-0.0357,0.477,0.487,0.425,-0.0371,0.33,0.11,0.315,0.87,-0.0254,0.259,0.262,0.241,0.651,0.533,0.107
AGTCAAAGTTCACTAGGTAACTTAAGATTCAGCT,5.3,5.02,3.26,3.15,1.21,4.91,6.82,6.55,3.6,5.72,2.47,4.8,2.06,1.17,1.24,4.02,2.95,3.07,1.01,4.73
ATATGTAGGTTAAGGGTCATTCGGGTTGGTTCGC,5.36,4.83,3.47,4.62,1.81,6.53,12.2,10.3,11.7,12.2,7.7,8.1,6.59,4.92,8.66,6.02,3.75,6.67,3.12,3.43
ATCTCTAGGTAAAGATAGGTCAGTGAATGCAAAT,0.743,5.46,1,2.53,0.609,1.87,0.963,1.24,0.668,0.741,2.37,2.45,1.34,1.35,1.17,1.05,0.597,1.52,1.54,1.81
CCTCGGAGGACAACAGGAGTTCAGAGCTGCCAGA,0.094,0.777,1.72,-0.123,-0.822,0.00336,0.0297,-0.913,-1.16,-1.11,-0.298,-1,-2.34,-1.22,0.513,1.92,1.78,0.366,0.371,1.67
TCTTGTAGATCAAAGGTTAAGAAAGCCGAAGCCT,1.74,1.97,-0.166,2.14,-0.146,4.65,8.31,8.09,9.09,8.69,2.11,3.55,0.0229,0.863,1.18,2.02,-0.0145,3.24,0.581,1.85
CTTCCAAGGTCATAGGAGGTCAGTGAAGACAGAT,7.67,7.56,6.46,6,1.51,6.02,5.71,6.17,2.87,4.89,3.59,4.67,1.93,1.31,4.55,6.93,4.92,6.14,3.57,5.42
GTACCAAGGTGAATAGGTCGCTGATGAGTAGGCG,0.713,0.531,-0.254,0.0295,-0.695,1.95,1.48,1.74,0.17,1.14,1.89,2.89,-0.721,-0.6,0.508,0.271,-0.637,1.34,-0.0761,2.07
TGTCAAAGTTCAAAGGTAACGTCAGTATCCACAC,7.51,6.72,4.98,4.84,1.79,5.79,8.85,7.88,5.71,7.79,0.357,4.74,1.94,1.89,4.29,5.89,3.43,6.36,0.737,5.36
GCTGCTAGGTCAACTGATGGTCTGCTAAAGCTCG,3.83,2.66,-0.135,1.8,0.0375,3.45,2.31,2.78,0.103,1.81,4.88,4.03,0.365,-0.14,1.69,1.37,-0.53,2.39,0.112,4.1
